Measurements reported in PubChem BioAssay (NCATS).
Results filed as inconclusive are left out. Entries that show only a call come without a potency. Unmarked numbers belong to inactive results. Calls of active or inactive are those of the source. Unless noted, calls come from the whole dose curve; as a rule, active = well fitted curve in the direction sought with a large enough effect; inconclusive = small, poorly fitted or top-dose-only effect, or another doubt; inactive = no such curve, though single readings can be large; an effect the other way counts as inactive or inconclusive.

Key:
[1] = molecular target: Aldehyde dehydrogenase, mitochondrial (Homo sapiens) (UniProt P05091); assay: qHTS for Inhibitors of the Aldehyde Dehydrogenase Family (ALDH2) Confirmatory screens (AID 2061303; active = well fitted inhibition curve with a large enough effect; title and protocol of this record describe different tests; note: nearly all actives have a fitted effect of over 45% in size; note: potency is the fitted concentration of half-maximal effect)
[2] = qHTS for Inhibitors of the Aldehyde Dehydrogenase Family (ALDH1A2, ALDH1A3, ALDH2, ALDH3A1) (AID 2061307); note: nearly all actives have a fitted effect of over 50% in size; for potency: test system not described further here; potency is the fitted concentration of half-maximal effect
[3] = molecular target: Aldehyde dehydrogenase, mitochondrial (Homo sapiens) (UniProt P05091); assay: qHTS for Inhibitors of the Aldehyde Dehydrogenase Family (ALDH2) Primary screen (AID 2061308); note: nearly all actives have a fitted effect of over 55% in size; note: potency is the fitted concentration of half-maximal effect
[4] = molecular target: Retinaldehyde dehydrogenase 3 (Homo sapiens) (UniProt P47895); assay: qHTS for Inhibitors of the Aldehyde Dehydrogenase Family (ALDH1A3) Confirmatory screens (AID 2061311); note: nearly all actives have a fitted effect of over 60% in size; note: potency is the fitted concentration of half-maximal effect
[5] = molecular target: Retinal dehydrogenase 2 (Homo sapiens) (UniProt O94788); assay: qHTS for Inhibitors of the Aldehyde Dehydrogenase Family (ALDH1A2) Confirmation screens (AID 2061314); note: nearly all actives have a fitted effect of over 65% in size; note: potency is the fitted concentration of half-maximal effect
[6] = molecular target: Aldehyde dehydrogenase 1A1 (Homo sapiens) (UniProt P00352); assay: qHTS for Inhibitors of the Aldehyde Dehydrogenase Family (ALDH1A1) Confirmatory screens (AID 2061316); note: nearly all actives have a fitted effect of over 65% in size; note: potency is the fitted concentration of half-maximal effect
[7] = molecular target: Retinaldehyde dehydrogenase 3 (Homo sapiens) (UniProt P47895); assay: qHTS for Inhibitors of the Aldehyde Dehydrogenase Family (ALDH1A3) Primary screen (AID 2061315)
[8] = BET inhibitor-based combinations targeting novel dependencies in MECOM-rearranged (r) AML: SET-2 cell line (AID 2202231); details: SET-2 AML cells viability, CellTiter-Glo luminescence, 48 h; viability: stronger effect = lower value, series mostly up to about 46 µM; note: nearly all actives have a fitted effect of over 35% in size
Summary of the method: (§1)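 A 48 hr incubation preceded viability reading by CellTiter-Glo, with 15 min room-temperature development. Dose series had 11 points; normalization used DMSO and empty wells; AUC was computed and mean-centered per line as Z-AUC.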

[9] = BET inhibitor-based combinations targeting novel dependencies in MECOM-rearranged (r) AML: OCI-AML3 cell line (AID 2202232); details: Potency: OCI-AML3 viability; note: series mostly up to about 46 µM; nearly all actives have a fitted effect of over 35% in size
Summary of the method: as §1

[10] = BET inhibitor-based combinations targeting novel dependencies in MECOM-rearranged (r) AML: UCSD-AML1 cell line (AID 2202235); note: series mostly up to about 46 µM; nearly all actives have a fitted effect of over 40% in size
Summary of the method: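 Each compound is tested in an 11-point concentration series against 500 seeded cells/well for 48 hr. The luminescent viability signal is normalized to DMSO and blank wells, then reduced to AUC and a cell-line-centred Z-AUC.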

[11] = BET inhibitor-based combinations targeting novel dependencies in MECOM-rearranged (r) AML: AML-194 cell line (AID 2202237; note: nearly all actives have a fitted effect of over 40% in size)
Summary of the method: as §1

Compound	Potency [1]	Potency [2]	Potency [3]	Potency [4]	Potency [5]	Potency [6]	Potency [7]	viability [8] [%]	Potency [9]	Potency [10]	Potency [11]
FC(F)(F)c1cccc(N2CCN(C(=S)Nc3nccc4cccnc34)CC2)c1	11.3 µM (active)	28.2 µM (active)	7.94 µM (active)	11.3 µM (active)	10.1 µM (active)	7.98 µM (active)					
O=C(C1CCN(c2nc(-c3ccc(Br)cc3)cs2)CC1)N1CCOCC1	inactive	11.3 µM (active)	inactive	inactive	inactive	inactive	inactive				
COc1cc(NS(=O)(=O)c2ccc([N+](=O)[O-])cc2)c2ncccc2c1	7.08 µM (active)	0.712 µM (active)	20 µM (active)	10 µM (active)	3.16 µM (active)	5.65 µM (active)					
Cc1nnc(-c2ccccc2C(C)C)nc1NCc1ccc(-c2cccnc2)cc1	inactive	inactive	inactive	12.7 µM (active)	inactive	inactive	inactive				
Oc1ccc(Oc2ccccc2F)c2cccnc12	4.49 µM (active)	17 µM (active)	inactive	2.01 µM (active)	2.01 µM (active)	5.04 µM (active)					
Cc1ccc(-c2cc(C(=O)N3CCCCC3)c3ccccc3n2)cc1C	inactive	inactive	inactive	inactive	inactive	inactive	inactive				
CCOC(=O)c1ccoc1-c1ccc2ncnc(NCc3ncc[nH]3)c2c1	inactive	inactive	inactive	inactive			inactive				
Cn1nnnc1Sc1ncnc2scc(-c3cnc(N)nc3)c12	inactive	inactive	inactive	inactive			inactive				
Cc1ccnc(NC(=S)N2CCN(c3ccc(N)cc3)CC2)c1	inactive	inactive	inactive	inactive			inactive				
COc1ccc(C[C@@H](NS(=O)(=O)c2ccc(C(=O)O)cc2)C(=O)O)cc1	inactive	inactive	inactive	inactive	inactive	inactive	inactive				
N[C@@H](CCC(=O)O)C(=O)Nc1ccc(Cl)cc1C(=O)c1ccc[nH]1	inactive	inactive	inactive	inactive	inactive	inactive	inactive				
Fc1cc(Nc2nc(-c3ccncc3)nc3ccccc23)ccc1N1CCCCC1	inactive	inactive	inactive	11.3 µM (active)	0.712 µM (active)	3.57 µM (active)	inactive				
CCOc1cc(CNc2ccc(O)cc2)ccc1OCc1ccc(Cl)cc1	10.1 µM (active)	11.3 µM (active)	3.16 µM (active)	1.01 µM (active)	0.504 µM (active)	6.34 µM (active)					
COc1ccc(C2Nc3ccccc3C(=O)N2Cc2ccccc2)cc1COc1ccc(NC(=O)c2ccccc2)cc1 (stereo not drawn)	inactive	1.59 µM (active)	inactive	inactive			inactive				
NC(=O)C1CCN(c2ncc(-c3ccc4c(c3)OCCO4)s2)CC1	0.896 µM (active)	7.12 µM (active)	inactive	7.98 µM (active)	8.96 µM (active)	0.712 µM (active)					
Cc1cccc(Nc2nc(C#N)nc(NC3CCCC3)n2)c1	2.51 µM (active)	0.447 µM (active)	inactive	17.8 µM (active)			inactive				
CC(=O)Nc1ccc(S(=O)(=O)N2CCN(S(=O)(=O)c3ccc4c(c3)OCCO4)CC2)cc1	inactive	inactive	inactive	inactive	inactive	inactive	inactive				
N#Cc1ccc(-c2ccc(CNc3ccc(N4CCCCC4)cc3)o2)cc1	0.0712 µM (active)	0.712 µM (active)	inactive	11.3 µM (active)	2.25 µM (active)	8.96 µM (active)					
CC(=O)NCCC(=O)N[C@@H](CCC(N)=O)C(=O)N[C@@H](CO)C(=O)N[C@@H](CCC(N)=O)C(=O)N[C@@H](CCC(N)=O)C(=O)N[C@H](C(=O)N[C@@H](Cc1ccccc1)C(=O)N[C@]1(C)CCCCCCC=CCCC[C@@](C)(C(=O)N[C@@H](CCC(N)=O)C(=O)N[C@@H](CC(N)=O)C(N)=O)NC(=O)[C@H](CC(C)C)NC(=O)[C@H](CC(C)C)NC(=O)[C@@H](CCCNC(=N)N)NC(=O)[C@H](Cc2c[nH]c3ccccc23)NC(=O)[C@H](CC(C)C)NC(=O)[C@H](CC(N)=O)NC1=O)[C@H](C)O	inactive	inactive	inactive	inactive	inactive	inactive	inactive	109	inactive	inactive	inactive
NC(=O)c1ccc(C[C@H](C(=O)O)N2C(=O)c3ccc(C(=O)O)cc3C2=O)cc1	inactive	inactive	inactive	inactive	inactive	inactive	inactive				
